Assay outcomes as filed in PubChem BioAssay.
PfM18AAP inh: blocks P. falciparum M18 aspartyl aminopeptidase; inhibition, % at 7.35 µM; recombinant PfM18AAP, H-Glu-NHMec fluorogenic cleavage; actives 1.2% (n = 290,000);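 active = inhibition above the campaign mean inhibition over all tested compounds plus 3 SD, cut at about 28% in these data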
IDE inh: cellular human IDE inhibition | HEK cells, FAbetaB cleavage, fluorescence polarization | actives 0.41% (n = 320,000) | inhibition, % at 5.59 µM | AID 434962 | P14735;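 active = percent inhibition above the average of all tested compounds plus 3 SD, set per screening campaign, cut at about 16% in these data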;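 also: IDE supplied by intact live HEK cells; FP after avidin binding of uncleaved biotin substrate so inhibition keeps polarization high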
Target sequence (P14735 whole entry, looked up): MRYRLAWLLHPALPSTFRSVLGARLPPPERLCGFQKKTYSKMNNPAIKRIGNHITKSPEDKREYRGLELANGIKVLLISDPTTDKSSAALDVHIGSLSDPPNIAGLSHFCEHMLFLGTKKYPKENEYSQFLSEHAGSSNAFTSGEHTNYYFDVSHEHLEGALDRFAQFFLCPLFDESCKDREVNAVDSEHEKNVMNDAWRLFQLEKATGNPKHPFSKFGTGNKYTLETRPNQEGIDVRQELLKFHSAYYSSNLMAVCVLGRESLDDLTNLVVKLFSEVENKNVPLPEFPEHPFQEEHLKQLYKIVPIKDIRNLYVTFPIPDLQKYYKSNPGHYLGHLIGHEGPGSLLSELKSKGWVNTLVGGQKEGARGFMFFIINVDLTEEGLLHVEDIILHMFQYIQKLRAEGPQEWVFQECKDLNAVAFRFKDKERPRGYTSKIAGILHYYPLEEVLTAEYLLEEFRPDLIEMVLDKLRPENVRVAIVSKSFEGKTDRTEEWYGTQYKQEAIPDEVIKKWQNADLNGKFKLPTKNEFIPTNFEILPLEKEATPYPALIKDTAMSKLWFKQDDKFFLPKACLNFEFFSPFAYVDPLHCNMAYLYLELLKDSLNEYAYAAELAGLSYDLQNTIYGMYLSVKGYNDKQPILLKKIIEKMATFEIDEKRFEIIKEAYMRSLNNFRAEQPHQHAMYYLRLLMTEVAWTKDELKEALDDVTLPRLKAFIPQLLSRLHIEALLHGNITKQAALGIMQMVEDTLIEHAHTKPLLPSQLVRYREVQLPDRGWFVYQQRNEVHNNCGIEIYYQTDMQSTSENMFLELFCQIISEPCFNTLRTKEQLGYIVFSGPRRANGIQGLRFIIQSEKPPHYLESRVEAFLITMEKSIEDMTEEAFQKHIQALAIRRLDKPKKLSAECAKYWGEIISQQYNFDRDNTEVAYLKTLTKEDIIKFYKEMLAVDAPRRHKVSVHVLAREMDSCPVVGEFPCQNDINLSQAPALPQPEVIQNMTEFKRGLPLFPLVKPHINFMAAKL
IDE cell activ: boosts human insulin-degrading enzyme activity in HEK cells; FAbeta-B cleavage, fluorescence polarization; 0% vehicle, 100% cell-free pure enzyme wells; AID 493087; P14735; activation, % at 5.96 µM; actives 0.073% (n = 340,000);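 active = activation above the mean of all tested compounds plus 3 SD, set per screening campaign, cut at about 17% in these data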
PolyA inhibitor: blocks polyadenylation in yeast reporter cells. S. cerevisiae SKY197-pL101 polyadenylation reporter, beta-gal luminescence; efflux-impaired pdr1/pdr3 knockout yeast; score 100 = 6 SD above DMSO. activity score, % at 12 µM. actives 0.02% (n = 300,000). AID 1875;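 active = lowest replicate activity score at least 50, where 100 means six control SD above control mean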;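 also: yeast exposed to compound for 9 h at 30 °C; higher score means more reporter readthrough which indicates perturbed polyadenylation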
CaV13 FRET inh: Disruptors of the CACNA1D IQ motif to Ca2+-dependent inactivation inhibitor domain association, primary screening, Förster resonance energy transfer in intact living …; inhibition, % at 12.3 µM; HEK cells, CFP/YFP FRET ICDI-IQ, plate reader, 10 min; percent FRET-ratio fall versus neutral wells; AID 743397; actives 0.098% (n = 340,000);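 active = mean replicate inhibition of at least 30% and at least 1% of replicates passing that level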
ALR H2O2 inh: blocks human ALR sulfhydryl oxidase activity | purified ALR, DTT oxidation, H2O2 HRP-luminol luminescence | inhibition, % (concentration not given with the values) | actives 3.8% (n = 290,000) | AID 485317;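 active = mean replicate inhibition above about 79%, with every replicate also reaching it, limit read from the data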
Hits are given with their value. Rows were chosen to be rich in hits. Some 4.1% of all compounds tested hit in one or more screens of this group.

What do the screens show for `Cc1ccc([N+](=O)[O-])cc1S(=O)(=O)Nc1ccc(OCC(=O)N2CCOCC2)cc1`?
PfM18AAP inh: inactive; IDE inh: inactive; IDE cell activ: inactive; PolyA inhibitor: inactive; ALR H2O2 inh: inactive

What do the screens show for `C=CCN1C(=S)CC(c2ccccc2)=Nc2ccccc21`?
PfM18AAP inh: inactive; IDE cell activ: inactive; PolyA inhibitor: inactive; CaV13 FRET inh: 63; ALR H2O2 inh: inactive

Results for O=c1oc2c(CN3CCN(CCO)CC3)c(O)ccc2cc1-c1ccccn1 ?
PfM18AAP inh: inactive; IDE inh: inactive; IDE cell activ: inactive; PolyA inhibitor: inactive; CaV13 FRET inh: active; ALR H2O2 inh: inactive

Results for O=C(O)c1cccc(N/N=C/c2cc(Br)cc(Br)c2O)c1 ?
PfM18AAP inh: inactive; IDE inh: inactive; IDE cell activ: inactive; PolyA inhibitor: inactive; CaV13 FRET inh: inactive; ALR H2O2 inh: 98

How did O=C(NC(=S)Nc1ccccc1N1CCOCC1)c1ccco1 do in these assays?
PfM18AAP inh: inactive; IDE inh: inactive; IDE cell activ: inactive; PolyA inhibitor: inactive; CaV13 FRET inh: inactive; ALR H2O2 inh: 96.3

How did CCOC(=O)c1sc(NC(=O)CSc2ncccn2)nc1C do in these assays?
PfM18AAP inh: inactive; IDE inh: inactive; IDE cell activ: inactive; PolyA inhibitor: inactive; ALR H2O2 inh: inactive

How did CCCCCC(=O)Nc1ccccc1N1CCN(c2ccccc2)CC1 do in these assays?
PfM18AAP inh: inactive; IDE inh: inactive; IDE cell activ: inactive; PolyA inhibitor: inactive; CaV13 FRET inh: inactive; ALR H2O2 inh: inactive

Results for NC(=O)c1c(NC(=O)c2ccc(N3C(=O)CCC3=O)cc2)sc2c1CCCC2 ?
IDE inh: inactive; IDE cell activ: inactive; CaV13 FRET inh: inactive; ALR H2O2 inh: 93

Results for Cc1cccc2nc(CSc3nc4[nH]ncc4c(=O)n3-c3ccccc3Cl)cc(=O)n12 ?
PfM18AAP inh: inactive; IDE inh: inactive; IDE cell activ: inactive; PolyA inhibitor: inactive; CaV13 FRET inh: inactive; ALR H2O2 inh: inactive

What do the screens show for `COc1ccc(N(C(=O)CCC(=O)Nc2cc(C)on2)C(C(=O)NC2CCCC2)c2ccco2)cc1` (stereo unspecified)?
PfM18AAP inh: inactive; IDE inh: inactive; IDE cell activ: inactive; PolyA inhibitor: inactive; CaV13 FRET inh: inactive; ALR H2O2 inh: inactive

How did O=C(N/N=C/c1sc(=O)n(-c2ccccc2)c1Cl)c1ccncc1 do in these assays?
PfM18AAP inh: inactive; IDE inh: inactive; IDE cell activ: inactive; PolyA inhibitor: inactive; CaV13 FRET inh: inactive; ALR H2O2 inh: 98

Results for Cn1nc(-c2ccc(Cl)cc2)c2cc(C(=O)N3CCN(c4ccccc4)CC3)sc21 ?
PfM18AAP inh: inactive; IDE inh: inactive; IDE cell activ: inactive; PolyA inhibitor: inactive; CaV13 FRET inh: 48; ALR H2O2 inh: inactive

Results for O=C(O)c1ccc2c(c1)S(=O)(=O)c1cc(N3CCN(c4cnccn4)CC3)ccc1C2=O ?
CaV13 FRET inh: inactive

Results for CC(C)(C)c1ccc(/C=N/Nc2ccc(C(=O)O)cc2)cc1 ?
PfM18AAP inh: inactive; IDE inh: inactive; IDE cell activ: inactive; PolyA inhibitor: inactive

What do the screens show for `COc1ccc(CNC(=O)COC(=O)/C=C/c2cccc(Br)c2)cc1`?
PfM18AAP inh: inactive; IDE inh: inactive; IDE cell activ: inactive; PolyA inhibitor: inactive; CaV13 FRET inh: inactive; ALR H2O2 inh: inactive

Results for CCCCn1nnnc1NCc1ccc(N(CC)CC)cc1 ?
PfM18AAP inh: 31; IDE inh: inactive; IDE cell activ: inactive; PolyA inhibitor: inactive; CaV13 FRET inh: inactive; ALR H2O2 inh: 99

Results for Cc1ccc(S(=O)(=O)N2CCN(C(=O)CSC(=S)N3CCCC3)CC2)c(C)c1 ?
IDE inh: inactive; IDE cell activ: inactive; CaV13 FRET inh: inactive

Results for CCn1c(N)c(C(=O)NCc2cccnc2)sc1=S ?
PfM18AAP inh: inactive; IDE inh: inactive; IDE cell activ: inactive; PolyA inhibitor: inactive; CaV13 FRET inh: inactive; ALR H2O2 inh: 99

How did COc1ccc(COC(=O)CNC(=O)C2CCCCC2)cc1F do in these assays?
IDE inh: inactive; IDE cell activ: inactive; CaV13 FRET inh: inactive; ALR H2O2 inh: inactive

Results for COc1cccc(NC(=O)CN2CCN(c3ccc(F)cc3)CC2)c1 ?
PfM18AAP inh: inactive; IDE inh: inactive; IDE cell activ: inactive; PolyA inhibitor: inactive; CaV13 FRET inh: inactive; ALR H2O2 inh: 96.6

How did COc1ccc(-c2nc(CSCC(=O)NC3CCCc4ccccc43)c(C)o2)cc1OC (stereo unspecified) do in these assays?
PfM18AAP inh: inactive; IDE inh: inactive; IDE cell activ: inactive; PolyA inhibitor: inactive; CaV13 FRET inh: inactive

How did COC(=O)c1ccccc1NC(=O)C(C)Oc1ccccc1 (stereo unspecified) do in these assays?
PfM18AAP inh: inactive; IDE inh: inactive; IDE cell activ: inactive; CaV13 FRET inh: inactive; ALR H2O2 inh: inactive

How did CC(NC(=O)CCCCCNC(=O)N1CCn2c1nc1ccccc12)c1ccccc1 (stereo unspecified) do in these assays?
PfM18AAP inh: inactive; IDE inh: inactive; IDE cell activ: inactive; PolyA inhibitor: inactive; CaV13 FRET inh: inactive; ALR H2O2 inh: 92

Results for Cc1ccc(N2CCN(S(=O)(=O)N3CCCCC3)CC2)cc1Cl ?
PfM18AAP inh: inactive; IDE inh: inactive; IDE cell activ: inactive; PolyA inhibitor: inactive; CaV13 FRET inh: inactive; ALR H2O2 inh: inactive

How did Cc1ccc2[nH]c(C(=O)O)c(NC(=O)CN3CCN(c4cccc(C)c4C)CC3)c2c1 do in these assays?
PfM18AAP inh: inactive; IDE inh: inactive; IDE cell activ: inactive; PolyA inhibitor: inactive; CaV13 FRET inh: inactive; ALR H2O2 inh: 94

How did CC(C)Nc1ccc(Nc2ccnc3cc4ccccc4cc23)cc1 do in these assays?
PfM18AAP inh: inactive; IDE inh: inactive; IDE cell activ: inactive; PolyA inhibitor: inactive; CaV13 FRET inh: inactive; ALR H2O2 inh: 99

What do the screens show for `O=c1c2sccc2nc(SCc2cc(=O)n3ccccc3n2)n1Cc1ccccn1`?
PfM18AAP inh: inactive; IDE inh: inactive; PolyA inhibitor: inactive; CaV13 FRET inh: inactive; ALR H2O2 inh: inactive

What do the screens show for `COCCCNC(=S)N/N=C/c1ccc(OC)c(Br)c1`?
PfM18AAP inh: inactive; IDE inh: inactive; IDE cell activ: inactive; PolyA inhibitor: inactive; CaV13 FRET inh: inactive; ALR H2O2 inh: inactive

Results for Cc1noc(C)c1S(=O)(=O)N(CC(=O)NCc1ccc2c(c1)OCO2)c1ccc(C(C)C)cc1 ?
PfM18AAP inh: inactive; IDE inh: inactive; IDE cell activ: inactive; PolyA inhibitor: inactive; CaV13 FRET inh: inactive; ALR H2O2 inh: 95.2

Results for COc1cccc(-c2noc(CCCC(=O)N3CCOCC3)n2)c1 ?
PfM18AAP inh: inactive; IDE inh: inactive; IDE cell activ: inactive; PolyA inhibitor: inactive; CaV13 FRET inh: inactive
